Screening results: PubChem BioAssay, National Center for Advancing Translational Sciences (NCATS)
Pol iota inh – qHTS for Inhibitors of Polymerase Iota; actives 1% (n = 390,000); Pol iota fluorescent replication assay, 10 min; Potency, µM (doses to about 115 µM), for inactives: at the highest dose activity, negative = inhibition, hits mostly inhibitors; AID 588590, 2011; DNA polymerase iota (Homo sapiens), Q9UNA4
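Pol iota at 10 nM preincubated 15 min with compounds at room temperature; reaction started with fluorescent substrate, 50 nM final. Fluorescence read kinetically at 0 and 10 min; buffer-only wells as negative control.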
WRN inhibitor – qHTS for Inhibitors of WRN Helicase; Bifunctional 3'-5' exonuclease/ATP-dependent helicase WRN (Homo sapiens), Q14191; Potency, µM (highest dose often 114 µM), without a hit: at the highest dose activity change, negative = inhibition, usual class: inhibitors; WRN helicase unwinding, fluorescent forked duplex, kinetic; actives 0.46% (n = 360,000); also: % is scaled to controls: 0 for no effect and ±100 for the full control effect; nearly all actives have a fitted effect of over 55% in size
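WRN at 20 nM final was preincubated with compound for 15 min at room temperature; reaction started with 100 nM forked duplex oligonucleotide carrying fluorophore and quencher plus 2 mM ATP (final). Unwinding followed kinetically by red fluorescence (ex 525/em 598 nm).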
FEN1 inhibitor – qHTS Assay for the Inhibitors of Human Flap endonuclease 1 (FEN1) | P39748 | Recombinant FEN1 flap cleavage, fluorescence, 15 min | Potency, µM (highest dose often 114 µM), for the others: at the highest dose activity change, negative = inhibition, hits mostly inhibitors | actives 0.35% (n = 390,000); also: % is scaled to controls: 0 for no effect and ±100 for the full control effect; nearly all actives have a fitted effect of over 65% in size
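Read-out was taken twice, immediately and after 15 min, following addition of 50 nM substrate to 10 nM FEN1 that had sat with test compound for 15 min at room temperature. Curves came from a four-parameter Hill model.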
Pol eta inh – qHTS for Inhibitors of Polymerase Eta. DNA polymerase eta (Homo sapiens), Q9Y253. recombinant Pol eta, fluorescent DNA replication assay. Potency, µM (doses to about 114 µM), for inactives: at the highest dose activity change, negative = inhibition, usual class: inhibitors. actives 1.2% (n = 390,000); also: % is scaled to controls: 0 for no effect and ±100 for the full control effect
Target sequence (Q9Y253 whole entry, looked up): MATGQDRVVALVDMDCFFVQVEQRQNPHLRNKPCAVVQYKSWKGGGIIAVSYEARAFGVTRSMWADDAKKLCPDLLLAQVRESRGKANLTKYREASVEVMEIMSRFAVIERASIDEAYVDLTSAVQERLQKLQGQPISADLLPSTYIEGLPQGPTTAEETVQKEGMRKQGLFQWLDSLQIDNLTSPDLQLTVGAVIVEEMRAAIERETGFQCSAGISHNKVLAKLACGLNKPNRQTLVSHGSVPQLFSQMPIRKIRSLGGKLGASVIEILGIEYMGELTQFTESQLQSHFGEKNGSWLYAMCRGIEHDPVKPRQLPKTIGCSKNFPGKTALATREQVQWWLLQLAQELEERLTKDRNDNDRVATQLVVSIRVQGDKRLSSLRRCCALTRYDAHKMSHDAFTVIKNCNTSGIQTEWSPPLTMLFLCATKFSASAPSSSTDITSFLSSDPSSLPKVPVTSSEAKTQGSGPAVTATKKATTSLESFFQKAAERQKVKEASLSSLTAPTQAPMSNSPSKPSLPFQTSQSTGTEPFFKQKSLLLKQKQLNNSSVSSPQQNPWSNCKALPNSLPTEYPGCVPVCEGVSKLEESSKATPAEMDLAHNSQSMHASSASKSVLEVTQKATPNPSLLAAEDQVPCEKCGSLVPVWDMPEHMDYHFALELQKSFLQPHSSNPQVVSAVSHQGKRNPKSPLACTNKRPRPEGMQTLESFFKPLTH
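Pol eta (10 nM) was preincubated with compounds for 15 min at room temperature, after which fluorescent replication substrate (50 nM final) was added to start the reaction. Fluorescence was read kinetically at 0 and 10 min.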
Pol beta inh – qHTS Assay for Inhibitors of DNA Polymerase Beta. Pol beta primer extension/strand displacement, fluorescence kinetic. actives 1.3% (n = 340,000). Potency, µM (titrated, usually from 114 µM), for the others: at the highest dose activity change, negative = inhibition, hits mostly inhibitors; also: % is scaled to controls: 0 for no effect and ±100 for the full control effect
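Pol beta (10 nM) was preincubated with compound for 15 min at room temperature. The reaction was then started with 50 nM substrate and read immediately and after a further 10 min at room temperature.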
POLK inh – qHTS for Inhibitors of Polymerase Kappa | DNA polymerase kappa (Homo sapiens), Q9UBT6 | purified Pol kappa, fluorescent DNA synthesis assay, 10 min | Potency, µM (highest dose often 107 µM), for inactives: top-dose activity, negative = inhibition, actives largely listed as inhibitors | actives 0.53% (n = 400,000); also: % is scaled to controls: 0 for no effect and ±100 for the full control effect
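Kinetic fluorescence readout at 0 and 10 min followed reaction start with substrate at 50 nM final. Beforehand, enzyme (10 nM Pol kappa) stood 15 min with compound at room temperature; buffer-only wells were negative controls.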
Active calls of the source: *; ? = inconclusive; / = no result given; [ ] = dose if it differs, or a comment. Sampled rows, rich in hits. Any-hit rate of the full collection: about 2.4%. Calls follow the shape of the dose curve; as a rule, active = well fitted curve in the direction sought with a large enough effect; inconclusive = small, poorly fitted or top-dose-only effect, or another doubt; inactive = no such curve, though single readings can be large; an effect the other way counts as inactive or inconclusive. Potency is read from the fitted curve at half-maximal effect.

SMILES	Pol iota inh	WRN inhibitor	FEN1 inhibitor	Pol eta inh	Pol beta inh	POLK inh
N[C@@H](Cc1cc(-c2ccc(Cl)cc2Cl)cc(CP(=O)(O)O)c1O)C(=O)O	/	/	/	/	/	1.8µM*
COCc1nnc(NC(=O)C2CCN(C(=O)c3ccccc3)CC2)s1	?	/	11%	/	/	-5%
Cc1ccccc1CN1[C@H]2CCCC[C@@H]2OCCS1(=O)=O	32%	/	-12%	/	/	-22%
COc1ccccc1NS(=O)(=O)c1cc(NC(=O)c2ccc(NC(C)=O)cc2)ccc1N1CCOCC1	13%	-20%	-2%	-25%	/	-4%
Cc1c(NS(=O)(=O)c2cc(C(=O)NCCN(C)C)ccc2Cl)c(=O)n(-c2ccccc2)n1C	?	-17%	-10%	-26%	45µM*	?
COc1cccc(C(=O)NC2CC3CCCC(C2)N3CC(=O)Nc2ccccc2)c1 (stereo unspecified)	?	?	-12%	?	40µM*	-6%
Cc1sc2nc3c4ccccc4c(NCc4ccco4)nn3c(=O)c2c1C	-1%	?	-21%	?	11µM*	-19%
N#C/C(=C\c1ccc(OC(=O)c2cccs2)cc1)c1nc2ccccc2[nH]1	34%	?	1%	?	35µM*	-44%
CCOc1cccc(C2C=C(c3ccc4c(c3)OCO4)NC(c3ccc(Cl)cc3)N2)c1O (stereo unspecified)	-29%	/	-5%	/	/	-9%
O=C(Nc1ccccc1)c1ccc(N2CCN(c3ccccc3)CC2)c(S(=O)(=O)N2CCOCC2)c1	14%	-3%	-8%	-2%	-11%	-12%
Cn1c(SCC(=O)Nc2ccc(Br)cn2)nnc1C1CC1	?	-1%	11%	79µM*	?	-42%
CC(=O)c1sc2nc(C)cc(C)c2c1N	0%	-19%	-3%	-13%	0%	-9%
CS/C(=N\S(=O)(=O)c1cccs1)NC(=O)CSc1nc2ccccc2s1	?	?	?	50µM*	?	-26%
C=CC[n+]1c(/C=C2\C=Cc3cc(C)ccc3N2CC)ccc2ccccc21	?	50µM*	40µM*	?	32µM*	?
COc1ccc(OC)c(C2CC(=O)Oc3c2c(=O)n(C)c2ccccc32)c1 (stereo unspecified)	-3%	/	-1%	-7%	-14%	-28%
O=C(CNC(=O)c1ccc2c(c1)OCO2)N/N=C/c1cc(Br)ccc1O	-18%	-14%	-5%	-6%	45µM*	-13%
Cc1ccc2oc(=O)c(S(=O)(=O)c3ccc(C(C)(C)C)cc3)cc2c1	22%	/	17%	-5%	25%	-3%
COc1cc2nc(N3CCCN(C)CC3)nc(NC3CCNCC3)c2cc1OC	?	/	25µM*	/	/	-15%
O=c1c(Cl)c(Cl)cnn1Cc1nnc(-c2ccc(Cl)cc2)o1	40µM*	-14%[11.6 µM]	5%	50µM*	40µM*	-39%
COC(=O)CCC(=O)OC1(C)C(=O)C2=CN(CC3CC3)C(c3ccc(OC)cc3)=CC2=C(Br)C1=O (stereo unspecified)	?	-8%[57.1 µM]	8%	79µM*	-3%	1%
O=C1c2cccnc2C(Nc2ccccc2)N1Cc1ccco1 (stereo unspecified)	13µM*	-7%	13%	-25%	0%	-1%
Cc1cc2cc3c(cc2nc1SCC(=O)N1CCN(C(=O)c2ccco2)CC1)OCO3	71µM*	-15%[57.1 µM]	-19%	5%	?	-24%
CCCCCN1CC(O)=C(c2nc3ccccc3[nH]2)C1=N	67%	6%	1%	6%	32µM*	-8%
COc1ccc2c(c1O)C(=O)c1ccccc1C2=O	/	/	/	/	3%	/
C=C(C)CSc1nc2sc3c(c2c(=O)n1CCCC)CCCC3	-7%	/	-1%	-10%	24%	12%
SMILES	Pol iota inh	WRN inhibitor	FEN1 inhibitor	Pol eta inh	Pol beta inh	POLK inh
COc1ccc(-c2cc(C(=O)OC(C)C(=O)c3ccccc3)c3cccc(Cl)c3n2)cc1 (stereo unspecified)	24%	/	22%	-9%	5%	6%
N#C/C(=C\c1ccc(/C=C(/C#N)c2nn(CCO)c(N)c2C#N)cc1)c1nn(CCO)c(N)c1C#N	-5%	56µM*	?	-9%	2%	-12%
NC1=C(Cl)C(=O)c2ccccc2C1=O	-6%	-7%	?	-7%	/	-16%
Cc1nc2ccccc2c(=O)n1/N=C/c1c(O)ccc2oc3c(c12)CCCC3	89µM*	-8%[57.1 µM]	-4%	-8%	4%	1%
Cc1c(Cl)cccc1-c1ccc(/C=N/n2cnnc2)o1	4%	-7%	-10%	4%	0%	6%
COc1cc(-c2nnc(SCC(=O)N(C)C3CCCCC3)o2)cc(OC)c1OC	-16%	/	5%	5%	?	-19%
